These results are taken from PubChem BioAssay (NCI).

The structures appear in SMILES notation. About 83,000 compounds went through this panel and 20% of them were active in at least one assay; those are over-represented in the sample as a whole.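 Plates (96-well) were seeded with cells, treated with compound at one concentration, and incubated for 48 hours before percent growth was determined.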 Unmarked numbers belong to inactive results. Calls of active or inactive are those of the source. Rule for the calls: active = growth percent below 10; inactive = the rest.

Some test systems named below: NCI-H23 lung; NCI-H226 lung; NCI-H322M lung; HOP-62 NSCLC; NCI-H460 lung; HOP-92 NSCLC; NCI-H522 lung; A549/ATCC NSCLC; 786-0 renal; COLO 205 colon; DU-145 prostate; K-562 leukemia; MALME-3M melanoma; MDA-MB-231 breast; RXF 393 renal; SF-268 CNS; SF-295 CNS; SF-539 CNS; UACC-257 melanoma; M14 melanoma.
Common to all, as to assay: NCI-60 one-dose screen, 48 h (100 = growth as untreated, 0 = no growth, -100 = all killed)
What all share (details): 10 µM unless noted

In the case of `COC(=O)c1ccc(-n2cc(CCCOS(=O)(=O)c3ccc(F)cc3)nn2)cc1`, the growth in the experiment on NCI-H23 lung was 98.1%; in the experiment on NCI-H226 lung, 97.9%; with NCI-H322M lung, 102%; with HOP-62 NSCLC it was 106%; in the experiment on NCI-H460 lung it was 102%; in the experiment on HOP-92 NSCLC it was 100%. Moreover, the growth with NCI-H522 lung is 93.7%; in the experiment on A549/ATCC NSCLC, 97%; with 786-0 renal, 97.1%; in the experiment on COLO 205 colon, 107%; with DU-145 prostate, 107%; in the experiment on K-562 leukemia, 95.5%. Further, the growth was 98.6% with MALME-3M melanoma; 106% in the experiment on MDA-MB-231 breast; 105% with RXF 393 renal; 98.6% with SF-268 CNS; 102% with SF-295 CNS; 96.7% in the experiment on SF-539 CNS. In addition, the figures for the growth with UACC-257 melanoma and in the experiment on M14 melanoma were 97.2% and 104%, respectively.
Turning to `N=C(N)c1ccc(-c2ccc(-c3ccc(Cl)cc3Cl)s2)nc1`, the growth is 85.2% with NCI-H23 lung; 91.7% with NCI-H226 lung; 60.9% with NCI-H322M lung; 90.7% in the experiment on HOP-62 NSCLC; -60.1% (active) in the experiment on NCI-H460 lung; 84.2% in the experiment with HOP-92 NSCLC. Moreover, the growth in the experiment with NCI-H522 lung is 29%; in the experiment on A549/ATCC NSCLC it was 33.1%; in the experiment with 786-0 renal, 85.4%; in the experiment on COLO 205 colon, -27.1% (active); in the experiment on DU-145 prostate, 28.7%; in the experiment with K-562 leukemia it was -1.71% (active). The growth is 100% with MALME-3M melanoma; 74.3% in the experiment with MDA-MB-231 breast; 79.8% in the experiment on RXF 393 renal; 89.8% in the experiment on SF-268 CNS; 58.4% in the experiment on SF-295 CNS; 83.5% in the experiment on SF-539 CNS. The growth in the experiment with UACC-257 melanoma was 101%; with M14 melanoma it was 74.7%.
`COc1ccc(/C=C\c2cc(OC)c(OC)c(OC)c2)cc1OCC(=O)Nc1nc2ccccc2s1`: the growth in the experiment with NCI-H23 lung was 23.5%; in the experiment with NCI-H226 lung it was 41.7%; in the experiment with NCI-H322M lung it was 61.6%; in the experiment with HOP-62 NSCLC, 62.5%; in the experiment with NCI-H460 lung it was 1.29% (active); in the experiment on HOP-92 NSCLC it was 50.6%. Besides, the growth in the experiment with NCI-H522 lung was -21.8% (active); with A549/ATCC NSCLC it was 29.9%; in the experiment on 786-0 renal, 51.4%; with COLO 205 colon, 6.65% (active); in the experiment with DU-145 prostate, -27.3% (active); in the experiment with K-562 leukemia it was 15.6%. Besides, the growth in the experiment with MALME-3M melanoma was 49.7%; in the experiment on MDA-MB-231 breast, 21.8%; in the experiment on RXF 393 renal, 20.6%; in the experiment with SF-268 CNS, 24.1%; in the experiment with SF-295 CNS, 9.97% (active); with SF-539 CNS, 11.8%. Moreover, the results for the growth with UACC-257 melanoma and with M14 melanoma were 54.4% and 27.6%, respectively.
Take `COc1c(O[C@@H]2OC(CO)[C@H](O)[C@H](O)C2O)cc2oc3cc(O)c(CC=C(C)C)c(O)c3c(=O)c2c1CC=C(C)C` (stereo not given in full): the growth was 93.5% in the experiment with NCI-H23 lung; 86.6% in the experiment with NCI-H226 lung; 103% in the experiment with NCI-H322M lung; 79% in the experiment on HOP-62 NSCLC; 101% in the experiment on NCI-H460 lung; 81.1% in the experiment with HOP-92 NSCLC. The growth in the experiment with NCI-H522 lung was 64.6%; in the experiment with A549/ATCC NSCLC, 97.4%; in the experiment with 786-0 renal, 106%; in the experiment on COLO 205 colon, 96.3%; with DU-145 prostate, 104%; in the experiment with K-562 leukemia it was 68.5%. In addition, the growth was 104% with MALME-3M melanoma; 68.5% in the experiment with MDA-MB-231 breast; 110% in the experiment with RXF 393 renal; 92.1% with SF-268 CNS; 93.2% in the experiment on SF-295 CNS; 107% with SF-539 CNS. Besides, the growth is 91.3% in the experiment with UACC-257 melanoma and 86.2% in the experiment on M14 melanoma.
As to `Brc1ccc(-c2nn(-c3ccccc3)cc2-c2nn[nH]n2)s1`, the growth in the experiment with NCI-H23 lung was 92.7%; in the experiment with NCI-H226 lung, 85.7%; in the experiment with NCI-H322M lung, 96%; with HOP-62 NSCLC, 82.7%; with NCI-H460 lung, 102%; in the experiment with HOP-92 NSCLC it was 62.4%. Besides, the growth is 84.1% in the experiment with NCI-H522 lung; 93.9% in the experiment on A549/ATCC NSCLC; 88.1% in the experiment with 786-0 renal; 120% with COLO 205 colon; 108% in the experiment on DU-145 prostate; 87.2% in the experiment with K-562 leukemia. Further, the growth with MALME-3M melanoma is 103%; in the experiment on MDA-MB-231 breast, 87.3%; in the experiment with RXF 393 renal, 100%; in the experiment on SF-268 CNS, 92.8%; in the experiment with SF-295 CNS it was 82.6%; in the experiment on SF-539 CNS, 91.4%. Also, the growth is 98% in the experiment on UACC-257 melanoma and 96.9% with M14 melanoma.
For the compound `C#CCOc1cccc(-c2ncnc3cc(NC(=O)CCl)ccc23)c1`, the growth in the experiment on NCI-H23 lung was 10.3%; with NCI-H226 lung it was -11% (active); with NCI-H322M lung, 71.8%; in the experiment with HOP-62 NSCLC, -46.2% (active); in the experiment with NCI-H460 lung it was -18.7% (active); in the experiment with HOP-92 NSCLC, -67.1% (active). Moreover, the growth with NCI-H522 lung was -77.1% (active); in the experiment with A549/ATCC NSCLC, 16.7%; in the experiment with 786-0 renal it was -85.4% (active); in the experiment on COLO 205 colon, -82.4% (active); in the experiment with DU-145 prostate, 13.9%; in the experiment on K-562 leukemia it was 2.03% (active). Also, the growth in the experiment with MALME-3M melanoma was -78.8% (active); in the experiment with MDA-MB-231 breast, -36.4% (active); in the experiment with RXF 393 renal, -87.9% (active); in the experiment on SF-268 CNS, -42.2% (active); in the experiment on SF-295 CNS, 34.4%; with SF-539 CNS, -43.9% (active). Also, the growth in the experiment on UACC-257 melanoma was 42.8%; with M14 melanoma, -52.3% (active).
As to `COc1ccc(NC(=O)c2sc3nc(C)c(C(=O)c4ccccc4)cc3c2N)cc1`, the growth was 96.1% with NCI-H23 lung; 97.2% in the experiment on NCI-H226 lung; 64.7% with NCI-H322M lung; 97.7% in the experiment on HOP-62 NSCLC; 61.3% in the experiment with NCI-H460 lung; 111% with HOP-92 NSCLC. Moreover, the growth was 80.8% in the experiment on NCI-H522 lung; 52% in the experiment with A549/ATCC NSCLC; 96.4% with 786-0 renal; 108% with COLO 205 colon; 116% with DU-145 prostate; 94.2% in the experiment with K-562 leukemia. In addition, the growth is 102% in the experiment with MALME-3M melanoma; 98.6% in the experiment on MDA-MB-231 breast; 87.8% in the experiment on RXF 393 renal; 104% in the experiment on SF-268 CNS; 103% in the experiment on SF-295 CNS; 102% with SF-539 CNS. For the same compound, the figures for the growth in the experiment on UACC-257 melanoma and in the experiment on M14 melanoma were 96.9% and 106%, respectively.
